Among the data in PubChem BioAssay (NCI) are growth inhibition values, retold here.

This is part of a sample that, as a whole, favours compounds with a hit. Of some 79,000 tested, about 15% had one in any assay. Unmarked numbers belong to inactive results. Active and inactive are the calls of the source. Cut-off read from the data, not from the text of the source: active = growth inhibition above about 70%; inactive = the rest.

Assay [1] in a line: NCI Yeast Anticancer Drug Screen. Data for the rad50 strain (AID 155).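 Note: 0% = growth of vehicle-only cultures of the same strain.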 To be noted: S. cerevisiae rad50 strain growth inhibition, hits give high values. An outline of the steps: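 Yeast carrying a defined DNA repair defect were exposed to test compounds, and growth was compared with vehicle-treated controls to give percent inhibition.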
A short description of assay [2]: NCI Yeast Anticancer Drug Screen. Data for the mec2-1 strain (AID 157). To be noted: S. cerevisiae mec2-1 strain, hits give high values. In outline:
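mec2-1 yeast strain, carrying an alteration in DNA damage repair or cell cycle control, was exposed to compounds; growth inhibition was measured relative to vehicle-treated controls.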

A short description of assay [3]: NCI Yeast Anticancer Drug Screen. Data for the sgs1 mgt1 strain (AID 161).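 Note: 0% = growth of cultures given vehicle only.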 The following applies: S. cerevisiae sgs1 mgt1 strain, hits give high values. An outline of the steps:
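Growth of a repair-deficient yeast mutant was monitored after compound treatment and expressed as inhibition relative to vehicle-treated cultures.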

Assay [4] can be described thus: NCI Yeast Anticancer Drug Screen. Data for the cln2 rad14 strain (AID 165).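 Note: 0% = growth equal to vehicle treated cultures.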 To be noted: S. cerevisiae cln2 rad14 strain, hits give high values. An outline of the steps: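 Yeast carrying cln2 and rad14 alterations (cell cycle control and DNA damage repair) were exposed to compounds. Growth inhibition was measured against vehicle-treated controls.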
Assay [5] can be described thus: NCI Yeast Anticancer Drug Screen. Data for the bub3 strain (AID 167). To be noted: S. cerevisiae bub3 mutant strain, hits give high values. In outline:
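Compounds were applied to a genetically altered yeast strain carrying a cell-cycle control defect. Growth inhibition was scored against vehicle-treated controls.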

Assay [6] can be described thus: NCI Yeast Anticancer Drug Screen. Data for the mlh1 rad18 strain (AID 175). To be noted: S. cerevisiae mlh1 rad18 strain growth inhibition, hits give high values. In outline: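 Growth inhibition of the yeast strain was measured after compound exposure and expressed relative to vehicle-treated controls. The strain carries defined defects in DNA damage repair.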
Where [7] appears, read: at 5.0 µM (retest, dose inferred, filed as 0.5).
Setting [8] is: at 50.0 µM (retest, dose inferred, filed as 5.0).

On to `CCOC(=O)N1CCN(c2cc(C)nc3cc(OC)ccc23)CC1`, for which the growth inhibition in assay [1] (setting [7]) is 4%; in assay [1] (setting [8]), -4%; in assay [1] (at 50.0 µM), 21.1%; in assay [2] (setting [7]), -1%; in assay [2] (setting [8]) it was 1%; in assay [2] (at 50.0 µM), 5.9%. Further, the growth inhibition was 0% in assay [3] (setting [7]); -5% in assay [3] (setting [8]); 17.6% in assay [3] (at 50.0 µM); -1% in assay [4] (setting [7]); -5% in assay [4] (setting [8]); 3% in assay [5] (setting [7]). For the same compound, the growth inhibition in assay [5] (setting [8]) was 1%; in assay [5] (at 50.0 µM) it was 59.5%; in assay [6] (setting [7]), 0%; in assay [6] (setting [8]), -7%; in assay [6] (at 50.0 µM), 38.9%.
`CCc1ccccc1NC(=O)C1=C(C)NC(C)=C(C(=O)Nc2c(CC)cccc2CC)C1c1ccc2c(c1)OCO2` (configuration not stated): the growth inhibition was 30% in assay [1] (setting [7]); 30% in assay [1] (setting [8]); 89.5% (active) in assay [1] (at 50.0 µM); 22% in assay [2] (setting [7]); 22% in assay [2] (setting [8]); 88.7% (active) in assay [2] (at 50.0 µM). The growth inhibition in assay [3] (setting [7]) was 29%; in assay [3] (setting [8]), 29%; in assay [3] (at 50.0 µM), 89.3% (active); in assay [5] (setting [7]), 24%; in assay [5] (setting [8]), 24%; in assay [5] (at 50.0 µM) it was 90.3% (active). The growth inhibition in assay [6] (setting [7]) was 28%; in assay [6] (setting [8]), 28%; in assay [6] (at 50.0 µM) it was 87.7% (active).
With `NS(=O)(=O)c1ccc(NC(=S)/N=C\C(C(=O)c2ccccc2)=C(\O)c2ccccc2)cc1`, the growth inhibition was 7% in assay [1] (setting [7]); 12% in assay [1] (setting [8]); 6.9% in assay [1] (at 50.0 µM); -2% in assay [2] (setting [7]); -15% in assay [2] (setting [8]); 1.7% in assay [2] (at 50.0 µM). The growth inhibition in assay [3] (setting [7]) was 0%; in assay [3] (setting [8]) it was -5%; in assay [3] (at 50.0 µM), 9.8%; in assay [5] (setting [7]) it was 3%; in assay [5] (setting [8]) it was 8%; in assay [5] (at 50.0 µM), 8.15%. The growth inhibition in assay [6] (setting [7]) was 10%; in assay [6] (setting [8]), -7%; in assay [6] (at 50.0 µM) it was 2.15%.
`CN(C)c1ccc(C(=C2C=CC(=[N+](C)C)C=C2)c2ccc(N(C)C)cc2)cc1` (tested in a mixture with another compound): the growth inhibition in assay [1] (setting [7]) is 98% (active); in assay [1] (setting [8]) it was 90% (active); in assay [1] (at 50.0 µM) it was 87.5% (active); in assay [2] (setting [7]) it was 99% (active); in assay [2] (setting [8]) it was 93% (active); in assay [2] (at 50.0 µM) it was 88% (active). Further, the growth inhibition was 98% (active) in assay [3] (setting [7]); 95% (active) in assay [3] (setting [8]); 89.7% (active) in assay [3] (at 50.0 µM); 98% (active) in assay [5] (setting [7]); 93% (active) in assay [5] (setting [8]); 88.5% (active) in assay [5] (at 50.0 µM). The results for the growth inhibition in assay [6] (setting [7]), in assay [6] (setting [8]) and in assay [6] (at 50.0 µM) were 98% (active), 91% (active) and 86.5% (active), respectively.
As for `CN(C)c1ccc(/C=N/N=C(\C#N)[S][Sn]([Cl])([c]2ccccc2)[c]2ccccc2)cc1`, the growth inhibition was 98% (active) in assay [1] (setting [7]); 95% (active) in assay [1] (setting [8]); 97.5% (active) in assay [1] (at 50.0 µM); 98% (active) in assay [2] (setting [7]); 96% (active) in assay [2] (setting [8]); 97.3% (active) in assay [2] (at 50.0 µM). For the same compound, the growth inhibition in assay [3] (setting [7]) was 98% (active); in assay [3] (setting [8]), 96% (active); in assay [3] (at 50.0 µM), 97.5% (active); in assay [4] (setting [7]), 98% (active); in assay [4] (setting [8]) it was 89% (active); in assay [4] (at 50.0 µM), 95% (active). Moreover, the growth inhibition is 97% (active) in assay [6] (setting [7]), 96% (active) in assay [6] (setting [8]) and 97.2% (active) in assay [6] (at 50.0 µM).
Consider `CN(C)c1ccc(C(c2cc3c(cc2O)OCO3)N2CCCCC2)cc1` (configuration not stated), for which the growth inhibition in assay [1] (setting [7]) is 3%; in assay [1] (setting [8]) it was 86% (active); in assay [1] (at 50.0 µM), 99.3% (active); in assay [2] (setting [7]), -4%; in assay [2] (setting [8]) it was 98% (active); in assay [2] (at 50.0 µM), 99.5% (active). The growth inhibition was 8% in assay [3] (setting [7]); 88% (active) in assay [3] (setting [8]); 99.5% (active) in assay [3] (at 50.0 µM); -1% in assay [4] (setting [7]); 70% (active) in assay [4] (setting [8]); 98.3% (active) in assay [4] (at 50.0 µM). Besides, the growth inhibition was -8% in assay [6] (setting [7]), 97% (active) in assay [6] (setting [8]) and 99.3% (active) in assay [6] (at 50.0 µM).
`NC1=CC(=O)c2ccccc2C1=O`: the growth inhibition in assay [1] (setting [7]) was 18%; in assay [1] (setting [8]), 84% (active); in assay [1] (at 50.0 µM) it was 94.5% (active); in assay [2] (setting [7]) it was 1%; in assay [2] (setting [8]), 48%; in assay [2] (at 50.0 µM), 62.3%. In addition, the growth inhibition in assay [4] (setting [7]) is 9%; in assay [4] (setting [8]) it was 33%; in assay [4] (at 50.0 µM) it was -1.65%; in assay [5] (setting [7]), 42%; in assay [5] (setting [8]) it was 93% (active); in assay [5] (at 50.0 µM) it was 93.8% (active). Moreover, the growth inhibition in assay [6] (setting [7]) is 31%; in assay [6] (setting [8]), 84% (active); in assay [6] (at 50.0 µM), 95.5% (active).
`O=C(O)c1ccccc1Cc1ccc2c(c1)Cc1ccccc1-2`: the growth inhibition is 2% in assay [1] (setting [7]); 76% (active) in assay [1] (setting [8]); 62.5% in assay [1] (at 50.0 µM); -5% in assay [2] (setting [7]); 67% in assay [2] (setting [8]); 66.3% in assay [2] (at 50.0 µM). The growth inhibition is 6% in assay [3] (setting [7]); 89% (active) in assay [3] (setting [8]); 63.5% in assay [3] (at 50.0 µM); -6% in assay [5] (setting [7]); 68% in assay [5] (setting [8]); 50.4% in assay [5] (at 50.0 µM). In addition, the growth inhibition in assay [6] (setting [7]) is 14%; in assay [6] (setting [8]), 80% (active); in assay [6] (at 50.0 µM), 79.2% (active).
As to `CCCCCCCCCC(=O)NN=C(C)C`, the growth inhibition in assay [1] (setting [7]) was -129%; in assay [1] (setting [8]), 54%; in assay [1] (at 50.0 µM) it was 93.1% (active); in assay [2] (setting [7]) it was -49%; in assay [2] (setting [8]), 45%; in assay [2] (at 50.0 µM), 83.2% (active). Moreover, the growth inhibition is -59% in assay [3] (setting [7]); 75% (active) in assay [3] (setting [8]); -2.75% in assay [3] (at 50.0 µM); -72% in assay [5] (setting [7]); 41% in assay [5] (setting [8]); 88% (active) in assay [5] (at 50.0 µM). For the same compound, the results for the growth inhibition in assay [6] (setting [7]), in assay [6] (setting [8]) and in assay [6] (at 50.0 µM) were -131%, 46% and 90.8% (active), respectively.
As for `Clc1ccc2[nH]c(-c3ccccc3)c(-c3ccccn3)c2c1`, the growth inhibition in assay [1] (setting [7]) is 81% (active); in assay [1] (setting [8]) it was 94% (active); in assay [1] (at 50.0 µM), 96.2% (active); in assay [2] (setting [7]) it was 80% (active); in assay [2] (setting [8]), 98% (active); in assay [2] (at 50.0 µM) it was 94.5% (active). Further, the growth inhibition is 81% (active) in assay [4] (setting [7]); 97% (active) in assay [4] (setting [8]); 94% (active) in assay [4] (at 50.0 µM); 93% (active) in assay [5] (setting [7]); 97% (active) in assay [5] (setting [8]); 96.7% (active) in assay [5] (at 50.0 µM). The growth inhibition in assay [6] (setting [7]) is 96% (active); in assay [6] (setting [8]), 97% (active); in assay [6] (at 50.0 µM), 95.4% (active).
For `CC1CCC(C(C)C2C(O)CC3C4CC=C5CC(O)CCC5(C)C4CCC32C)NC1` (configuration not stated), the growth inhibition in assay [1] (setting [7]) is -23%; in assay [1] (setting [8]), 81% (active); in assay [1] (at 50.0 µM) it was 66.8%; in assay [2] (setting [7]), 1%; in assay [2] (setting [8]), 18%; in assay [2] (at 50.0 µM), 25.1%. Also, the growth inhibition was 12% in assay [3] (setting [7]); 96% (active) in assay [3] (setting [8]); 88.5% (active) in assay [3] (at 50.0 µM); -1% in assay [5] (setting [7]); 70% (active) in assay [5] (setting [8]); 10.9% in assay [5] (at 50.0 µM). The growth inhibition in assay [6] (setting [7]) is 10%; in assay [6] (setting [8]), 54%; in assay [6] (at 50.0 µM), 57.5%.
